Experimental data: PubChem BioAssay AID2108 (National Center for Advancing Translational Sciences (NCATS), 2009)
Inconclusive results are not listed. Unmarked numbers belong to inactive results. Calls of active or inactive are those of the source. The call rests on the fitted dose curve; in most records, active means well fitted curve in the direction sought with a large enough effect; inconclusive means small, poorly fitted or top-dose-only effect, or effect the other way, or another doubt; inactive means no such curve, though single readings can be large or run the other way.

molecular target: Alpha-galactosidase A (Homo sapiens) (UniProt P06280); assay: Confirmation of Inhibitors of Human alpha-Galactosidase Using Spleen Homogenate; details: alpha-galactosidase enzyme activity; series mostly up to 56.2 µM; activity change: at the top concentration; further: 0% is about no effect
Sequence (P06280 32-429 limits assumed): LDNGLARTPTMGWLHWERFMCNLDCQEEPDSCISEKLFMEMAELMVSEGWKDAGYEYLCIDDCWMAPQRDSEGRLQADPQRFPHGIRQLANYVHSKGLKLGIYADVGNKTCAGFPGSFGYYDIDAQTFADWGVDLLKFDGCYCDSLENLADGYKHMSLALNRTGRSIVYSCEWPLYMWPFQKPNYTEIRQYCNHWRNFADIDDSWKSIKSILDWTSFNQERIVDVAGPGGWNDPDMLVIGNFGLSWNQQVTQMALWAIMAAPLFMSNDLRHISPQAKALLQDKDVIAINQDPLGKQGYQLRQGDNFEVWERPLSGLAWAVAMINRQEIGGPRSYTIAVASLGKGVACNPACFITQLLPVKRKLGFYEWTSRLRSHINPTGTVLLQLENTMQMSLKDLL
Excerpt: NIH Chemical Genomics Center [NCGC]
NIH Molecular Libraries Probe Production Centers Network [MLPCN]
Assay Submitter (PI): Wei Zheng
Alpha-galactosidase is a homodimeric glycoprotein that hydrolyzes the terminal alpha-galactosyl moieties from glycolipids and glycoproteins. Deficiency of this enzyme results in Fabry Disease with progressive accumulation of globotriaosylceramide and other glycosphingolipids in vascular endothelial cells that causes renal failure, myocardial infarction and stroke, and premature death in patients. It has been reported that the improper folding and trafficking of alpha-galactosidase resulting from genetic mutations may account for a significant number of Fabry patients. […] We optimized this alpha-galactosidase assay in 1536-well plate format for identification of novel small molecule inhibitors or activators with structures other than the sugar analogs in order to develop new pharmacological chaperones. In particular, this assay is directed towards discovering compounds active in more natural setting, tissue homogenate, that may have been missed by screens of the purified enzyme under more stringent conditions. This assay attempted to confirm hits from the primary screening.
NCGC Assay Protocol Summary:
This is a fluorogenic enzyme assay with 4-methylumbelliferyl-alpha-D-galactopyranoside as the substrate and human spleen homogenate containing alpha-galactosidase as the enzyme preparation. Upon hydrolysis of this fluorogenic substrate, the resulting product, 4-methylumbelliferone (which excites at 365 nm and emits at 440 nm) can be detected by a fluorescence plate reader. Data were normalized to the controls for basal activity (without enzyme) and 100% activity (with enzyme). The AC50 values were determined from concentration-response data modeled with the standard Hill equation.
Assay buffer: 50 mM citric acid (titrated with potassium phosphate to pH 5.0), 0.01% Tween-20 (pH 5.0 is an optimal condition for this enzyme assay)
1536-well assay protocol for the alpha-galactosidase from human spleen homogenate:
(1) Add 2 ul/well spleen homogenate (1 ug)
(2) Add 23 nL compounds in DMSO solution. The final titration was 0.5 nM to 58 uM.
(3) Add 2 ul of substrate (1 mM final)
(4) Incubate at 37C for 40 min
(5) Add 2 ul stop solution (1M NaOH and 1M Glycine mixture, pH 10)
(6) Detect the assay plate in a ViewLux plate reader (PerkinElmer) with Ex=365 nm and Em=440nm.
Keywords: Alpha-galactosidase, Fabry Disease, pharmacological chaperone, chaperone therapy, high throughput screening, alpha- galactosidase inhibitor, MLSMR, MLSCN, NIH Roadmap, qHTS and NCGC

SMILES | activity change | outcome
C/C=C(/C)C(=O)O[C@H]1C(C)=C2C([C@@H]1OC(=O)CCCCCCC)[C@@](C)(OC(C)=O)C[C@@H](OC(=O)CCC)[C@@]1(O)[C@H]2OC(=O)[C@@]1(C)O (stereo partly drawn) | -13.8% | –
O[C@@H]1[C@H](O)[C@H]2[C@@H](O)CCN2C[C@@H]1O | -6.64% [at 287 µM] | –
Cc1ccc2c(CN3CC=C(c4ccccc4)CC3)cc(=O)oc2c1C | 0.701% | –
Cc1cc(C(=O)CS(=O)(=O)c2ccc(F)cc2)cc(C)c1OC(=O)N(C)C | 2.73% [at 23.6 µM] | –
CC(=O)[O][Hg][c]1ccccc1 | 4.67% [at 287 µM] | –
CC(=O)Nc1ccc(OC(=O)c2ccccc2N)cc1 | 6.81% [at 23.6 µM] | –
O[C@H]1[C@H](O)[C@@H](O)CN2CC[C@H](O)[C@H]12 | – | inactive
C/C(O)=C(/C#N)C(=O)Nc1cc(Br)ccc1Br | -8.06% | –
COc1ccc(Cc2nccc3cc(OC)c(OC)cc23)cc1OC | -3.36% | –
Cc1[nH]c2ccccc2c1C1=CCNCC1 | 0.948% | –
CC(C)(C)c1cc(C=C(C#N)C#N)cc(C(C)(C)C)c1O | -10.5% | –
O=c1[nH]c(CN2CC=C(c3ccccc3)CC2)nc2scc(-c3cccs3)c12 | -0.863% | –
OC[C@@H]1[C@@H](O)[C@H](O)[C@H]2[C@@H](O)CCN21 | -8.3% | –
CCOc1ccc2cc(C#N)c(=O)oc2c1 | 1.36% | –
Cc1cc(/C=C2\C(=O)NC(=O)N(c3ccc(F)cc3)C2=O)c(C)n1-c1ccc(C(=O)O)cc1 | 0.884% | –
CCCCC/C=C\C/C=C\C/C=C\C/C=C\CCCC(=O)NCCCC(=O)O | -14.3% | –
Cc1cc(/C=C2/C(=O)NC(=O)N(Cc3ccco3)C2=O)c(C)n1-c1ccc(C(=O)O)cc1 | 1.17% | –
O=C(O)c1ccccc1-c1c2cc(Br)c(=O)cc-2oc2[c]([Hg])c(O)c(Br)cc12 | -13.4% [at 287 µM] | –
